Measured values published in PubChem BioAssay AID488821 (National Center for Advancing Translational Sciences (NCATS), 2010).
Inconclusive results are not listed. Values without a mark were called inactive. Activity calls are given as the source filed them. The call rests on the fitted dose curve; in most records, active means well fitted inhibition curve with a large enough effect; inconclusive means small, poorly fitted or top-dose-only effect, or effect the other way; inactive means flat fitted curve, though single readings scatter.

Test: Counterscreen Assay for Enhancers of SMN2 Splice Variant Expression: Modulation of SMN1 Expression for Further Probe SAR
Settings: HEK293 SMN1-luciferase reporter, luminescence, 30-36 h; series mostly up to 46.1 µM; activity change, negative = inhibition: at the top concentration
Description: NIH Chemical Genomics Center [NCGC] NIH Molecular Libraries Probe Production centers Network [MLPCN] MLPCN Grant: R03 MH084179-01 Assay Submitter (PI): Elliot Androphy NCGC Assay Overview: Spinal muscular atrophy (SMA) is caused by insufficient levels of the survival motor neuron protein SMN. The SMN locus on chromosome 5q13 contains two inverted copies of SMN called SMN1 and SMN2 which are 99% identical at the amino acid level. SMN1 is a fully functional protein and SMN2 skips exon 7 90% of the time. Skipping of exon 7 produces non-functional protein product. 10% of the SMN2 protein includes exon 7 and is fully functional. In the SMA disease state, mutations in the SMN1 locus are the cause of the disease state. Because only 10% of SMN2 is of the fully functional form, it is not sufficient to overcome the deficiency produced by the loss of the SMN1 product. A therapy that either increases the amount of SMN2 product made increases the inclusion of exon 7 has been proposed for the treatment of SMA. We have designed an assay to identify small molecules that can increase the amount of functional SMN2 product by appending a luciferase reporter gene after the native SMN2 gene, such that inclusion of exon 7 in the expressed product places the luciferase sequence in frame, thus generating functional luciferase enzyme. As a counterscreen for nonspecific modulators of expression, we have run compounds through a similar assay that measures expression of an SMN1-luciferase chimera.
NCGC Assay Protocol Summary: This screen utilizes a luciferase reporter gene assay, combining the promoter with the major portion of the native SMN1 cDNA (exons 1 -7, intron 8 , exon 8 fused to luciferase) stably expressed in HEK293 cells. Compounds that increase luciferase signal presumably enhance expression of the functional SMN1 splice variant. Passaging media contained DMEM w/ glutamax (+phenol red) 10% FCS, 1x pen/strep, 200 ug/ml hygro, 1x sodium pyruvate. Assay media contained DMEM w/ glutamax (-phenol red) 10% FCS, 1x pen strep, 1x pyruvate Sequence, Parameter, Value, Description (1) Cells, 5 uL, 2000 cells/well, 1536 TC treated White solid bottom plate (2) Time, 10-12 hours, 37C 5% CO2 (3) Compound, 23 nl, MLSMR Library (4) Control Compound, 23 nL, Sodium butyrate st 4.5mM (final) conc (5) Time, 30-36 hours, 37C 5% CO2 (6) Reagent, 3 ul, One Glo (TM) from Promega (7) Time, 5-15 minutes, Room temp (8) Detector, Viewlux: luminescent read, 60 second integration, high speed 2x binning Keywords: Spinal muscular atrophy, SMA, SMN2, high throughput screening, MLSMR, MLPCN, NIH Roadmap, qHTS and NCGC
In the case of `N#CC1CCN(c2nc(-c3ccc(Br)cc3)cs2)CC1`, the “activity change, negative = inhibition” value is reported as -22%. With `NC(=O)C1CCN(c2nc(-c3ccc4c(c3)CCO4)cs2)CC1` the “activity change, negative = inhibition” value was -6.44%. In the case of `NC(=O)C1CCN(c2ncc(-c3ccc4c(c3)OCCCO4)s2)CC1`, the Potency is reported as 0.487 µM (active). In the case of `N#Cc1ccc(-c2csc(N3CCC(C(N)=O)CC3)n2)cc1`, the “activity change, negative = inhibition” value is reported as -8.95%. In the case of `Nc1nc(N)c2c(OCC3CCN(Cc4ccccc4F)CC3)cccc2n1`, the Potency is reported as 19.4 µM (active). In the case of `O=C(Nc1ccccc1)C1CCN(c2ncc(-c3ccc4c(c3)OCCCO4)s2)CC1`, the Potency is reported as 0.487 µM (active). With `CN(C)c1cccc(-c2cnc(N3CCC(C(N)=O)CC3)nc2)c1` the Potency was 1.22 µM (active). For `CS(=O)(=O)N1CCN(c2nc(-c3ccc(Br)cc3)cs2)CC1`, the “activity change, negative = inhibition” value was -18.3%. With `NC(=O)C1CCN(c2nnc(-c3ccc4c(c3)OCCCO4)s2)CC1` the Potency was 1.54 µM (active). With `c1c[nH]c(C2CCN(c3ncc(-c4ccc5c(c4)OCCCO5)s3)CC2)n1` the Potency was 9.72 µM (active). With `CN(C)c1cccc(-c2cnc(N3CCC(C(N)=O)CC3)s2)c1` the Potency was 0.772 µM (active). In the case of `CCOC(=O)C1CCN(c2ncc(-c3ccc4c(c3)OCCCO4)s2)CC1`, the Potency is reported as 0.387 µM (active). For `O=C(C1CCN(c2nc(-c3ccc(Br)cc3)cs2)CC1)N1CCOCC1`, the “activity change, negative = inhibition” value was -15.1%. With `NC(=O)C1CCN(c2nc(-c3ccccc3Cl)cs2)CC1` the “activity change, negative = inhibition” value was -10.1%. With `NC(=O)C1CCN(c2nc(-c3cccc(Br)c3)cs2)CC1` the “activity change, negative = inhibition” value was -9.64%. For `CC(=O)Nc1ccc(-c2csc(N3CCC(C(N)=O)CC3)n2)cc1`, the “activity change, negative = inhibition” value was 17.6%. For `NC(=O)C1CCN(c2nc(-c3cccc(F)c3)cs2)CC1`, the “activity change, negative = inhibition” value was -5.59%. With `O=C(NCCCCc1ccccc1)C1CCN(c2nc(-c3ccc(Br)cc3)cs2)CC1` the “activity change, negative = inhibition” value was -12.8%. In the case of `CS(=O)(=O)c1ccc(-c2csc(N3CCC(C(N)=O)CC3)n2)cc1`, the “activity change, negative = inhibition” value is reported as -2.95%. In the case of `Brc1ccc(-c2csc(N3CCC(c4nn[nH]n4)CC3)n2)cc1`, the “activity change, negative = inhibition” value is reported as -18.6%. In the case of `CN(C)c1cccc(-c2nccc(N3CCC(C(N)=O)CC3)n2)c1`, the “activity change, negative = inhibition” value is reported as 14.2%. With `CC(C)COc1ccc(-c2csc(N3CCC(C(N)=O)CC3)n2)cc1` the “activity change, negative = inhibition” value was -19.3%. With `NC(=O)C1CCN(c2nnc(-c3ccc(Br)cc3)s2)CC1` the Potency was 12.2 µM (active). With `NC(=O)C1CCN(c2ncc(-c3cccc(N4CCCC4)c3)s2)CC1` the Potency was 12.2 µM (active). With `NC(=O)C1CCN(c2nc(-c3cccc(C(F)(F)F)c3)cs2)CC1` the “activity change, negative = inhibition” value was 28.5%. In the case of `CN(C)c1cccc(-c2cc(N3CCC(C(N)=O)CC3)ncn2)c1`, the “activity change, negative = inhibition” value is reported as -22.8%. With `NC(=O)C1CCN(c2nc(-c3ccccc3[N+](=O)[O-])cs2)CC1` the “activity change, negative = inhibition” value was 15.1%. With `O=C(C1CCN(c2nc(-c3ccc(Br)cc3)cs2)CC1)N1CCNCC1` the “activity change, negative = inhibition” value was 11.6%. With `CC(C)(C)c1ccc(-c2csc(N3CCC(C(N)=O)CC3)n2)cc1` the “activity change, negative = inhibition” value was -21%. In the case of `CN(C)c1ccc(-c2csc(N3CCC(C(N)=O)CC3)n2)cc1`, the “activity change, negative = inhibition” value is reported as -11.1%. For `NC(=O)C1CCN(c2ncc(Br)s2)CC1`, the “activity change, negative = inhibition” value was -5.62%. In the case of `N#Cc1ccccc1-c1csc(N2CCC(C(N)=O)CC2)n1`, the “activity change, negative = inhibition” value is reported as -5.52%. With `CC(C)Oc1cccc(-c2cnc(N3CCC(C(N)=O)CC3)s2)c1` the Potency was 4.87 µM (active). With `NC(=O)C1CCN(c2nccc(-c3ccc(Br)cc3)n2)CC1` the Potency was 12.2 µM (active). In the case of `NC(=O)C1CCN(c2nc(-c3ccccc3)cs2)CC1`, the “activity change, negative = inhibition” value is reported as -16.6%. In the case of `CC(=O)C1CCN(c2ncc(-c3cccc(N(C)C)c3)s2)CC1`, the Potency is reported as 12.2 µM (active). With `NC(=O)C1CCN(c2nc(-c3ccc(OCc4ccccc4)cc3)cs2)CC1` the “activity change, negative = inhibition” value was -12.4%. In the case of `NC1CCN(c2nc(-c3ccc(Br)cc3)cs2)CC1`, the Potency is reported as 19.4 µM (active). With `Cc1cnc(N2CCC(C(N)=O)CC2)nc1-c1cccc(N(C)C)c1` the “activity change, negative = inhibition” value was 17.8%. For `O=C(O)C1CCN(c2ncc(-c3ccc4c(c3)OCCCO4)s2)CC1`, the Potency was 0.244 µM (active).
